# Measurements: PubChem BioAssay (NCATS)
# Inconclusive results are not listed. A call without a number means that no potency is given here. Activity calls are given as the source filed them. Unless noted, the call rests on the fitted dose curve; in most records, active means well fitted curve in the direction sought with a large enough effect; inconclusive means small, poorly fitted or top-dose-only effect, or another doubt; inactive means no such curve, though single readings can be large; an effect the other way counts as inactive or inconclusive.
# What was measured:
# [1] = qHTS Assay for Lipid Storage Modulators (AID 1519; calls by dose curve; further: potency means the concentration at half of the fitted maximal effect); conditions: Drosophila S3 cells, BODIPY lipid droplet/cell ratio, laser cytometry, cells loaded with oleic acid
# How it was run: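 Cells seeded at 5,000 per well were treated with compounds over a concentration series and loaded with oleic acid (400 uM, as added). Lipid droplet fluorescence (488 nm excitation, 500-530 nm channel) was read by laser-scanning cytometry and normalized to 20 uM Triacsin C.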
# [2] = target: Cytochrome P450 3A4 (Homo sapiens) (UniProt P08684); test: qHTS Assay for Inhibitors and Substrates of Cytochrome P450 3A4 (AID 884); conditions: recombinant CYP3A4, Luciferin-PPXE luminescence; series mostly up to 57.1 µM; further: nearly all actives have a fitted effect of over 50% in size; further: potency means the concentration at half of the fitted maximal effect
# How it was run: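 Luminescent readout of luciferin produced by CYP3A4 (20 nM) dealkylation of Luciferin-PPXE, 25 uM (its KM). NADPH-driven reaction ran 60 min at RT after 10 min compound preincubation; data scaled to 57 uM ketoconazole as 100% inhibition.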
# [3] = target: Ubiquitin carboxyl-terminal hydrolase 1 (Homo sapiens) (UniProt O94782); test: Inhibitors of USP1/UAF1: Pilot qHTS (AID 504865); conditions: purified USP1/UAF1, Ub-rhodamine cleavage fluorescence; series mostly up to 114 µM;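 further: rhodamine fluorescence freed from ubiquitin-rhodamine substrate followed over time; top concentration of the series differs between compounds; nearly all actives have a fitted effect of over 35% in size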
# How it was run: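 Enzyme-free wells gave the negative control, while test wells held 1nM USP1/UAF1 preincubated with compound for 15 min at room temperature. Ub-Rho at 150nM final started the reaction, and fluorescence at 480/540 nm was recorded kinetically.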
# [4] = target: Luciferin 4-monooxygenase (Photinus pyralis) (UniProt P08659); test: Biochemical firefly luciferase enzyme assay for NPC (AID 624030);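 further: purified P. pyralis luciferase at 10 nM with luciferin and ATP substrate; nearly all actives have a fitted effect of over 70% in size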; conditions: purified P. pyralis luciferase, luminescence, 5 min; series mostly up to 24.9 µM
# How it was run: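 Counter-screen for direct inhibition of the luciferase enzyme by approved-drug library compounds, run at 10 nM enzyme in 50 mM Tris acetate (final). Luminescence was read within 5 min of enzyme-buffer addition and normalized to PTC124 versus DMSO (0%).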
# [5] = S16 Schwann cell PMP22 intronic element beta-lactamase assay (AID 624044; calls by dose curve; further: nearly all actives have a fitted effect of over 15% in size); conditions: S16 rat Schwann cells, PMP22 element beta-lactamase FRET, 24 h; series mostly up to 17.1 µM
# How it was run: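 Beta-lactamase reporter under a PMP22 intronic regulatory element in stable S16 rat Schwann cells; 24 h compound exposure. 460 nm blue signal normalized between DMSO (0%) and potassium clavulanate, with 535 nm FRET tracking viability; curves classed by r2 and response.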
# [6] = qHTS profiling for inhibitors of Plasmodium falciparum proliferation (AID 504749); further: nearly all actives have a fitted effect of over 60% in size; conditions: P. falciparum in erythrocytes, SYBR Green DNA, 72 h, at 12.8 µM (top of the series)
# How it was run: (§1)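 Fluorescence of SYBR Green-bound parasite DNA, read at 485/535 nm, served as the growth measure. Infected erythrocytes were cultured with compound 72 h; artemisinin (0.29 uM) and DMSO wells defined the normalization range.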
# C2A = test: as above; conditions: P. falciparum in erythrocytes, SYBR Green DNA, 72 h; series mostly up to 12.8 µM
# How it was run: as §1
# CP191 = test: as above; conditions: P. falciparum in erythrocytes, SYBR Green DNA, 72 h; series mostly up to 12.8 µM
# How it was run: as §1
# CP201 = test: as above; conditions: P. falciparum in erythrocytes, SYBR Green DNA, 72 h; series mostly up to 12.8 µM
# How it was run: as §1
# CP238 = test: as above; conditions: P. falciparum in erythrocytes, SYBR Green DNA, 72 h; series mostly up to 12.8 µM
# How it was run: as §1
# CP262 = test: as above; conditions: P. falciparum in erythrocytes, SYBR Green DNA, 72 h; series mostly up to 12.8 µM
# How it was run: as §1
# CP268 = test: as above; conditions: P. falciparum in erythrocytes, SYBR Green DNA, 72 h; series mostly up to 12.8 µM
# How it was run: as §1
# CP315 = test: as above; conditions: P. falciparum in erythrocytes, SYBR Green DNA, 72 h; series mostly up to 12.8 µM
# How it was run: as §1
# DFO2036 = test: as above; conditions: P. falciparum in erythrocytes, SYBR Green DNA, 72 h; series mostly up to 12.8 µM
# How it was run: as §1
# ECU = test: as above; conditions: P. falciparum in erythrocytes, SYBR Green DNA, 72 h; series mostly up to 12.8 µM
# How it was run: as §1
# FAB9 = test: as above; conditions: P. falciparum in erythrocytes, SYBR Green DNA, 72 h; series mostly up to 12.8 µM
# How it was run: as §1
# PC15 = test: as above; conditions: P. falciparum in erythrocytes, SYBR Green DNA, 72 h; series mostly up to 12.8 µM
# How it was run: as §1
# PC49 = test: as above; conditions: P. falciparum in erythrocytes, SYBR Green DNA, 72 h; series mostly up to 12.8 µM
# How it was run: as §1
# [7] = Confirmation and Secondary Assay for Modulators of Hemoglobin Beta Chain Splicing at IVS2 654 locus (AID 910); conditions: HeLa EGFP-654 splicing reporter, GFP fluorescence, 48 h; series mostly up to 46.1 µM;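 further: per-well total GFP intensity by laser scanning cytometry after 2-day treatment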
# How it was run: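 HeLa cells stably carrying EGFP interrupted by mutant beta-globin IVS2-654 intron (CMV-driven) were treated with compound for 2 days at 37C; corrected splicing was scored as total peak GFP intensity per well (488 nm excitation, 500-520 nm emission).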
# [8] = measured here: cell count channel max response
# [9] = measured here: lipid channel max response
# Luciferin 4-monooxygenase (Photinus pyralis), sequence (P08659 whole entry, looked up): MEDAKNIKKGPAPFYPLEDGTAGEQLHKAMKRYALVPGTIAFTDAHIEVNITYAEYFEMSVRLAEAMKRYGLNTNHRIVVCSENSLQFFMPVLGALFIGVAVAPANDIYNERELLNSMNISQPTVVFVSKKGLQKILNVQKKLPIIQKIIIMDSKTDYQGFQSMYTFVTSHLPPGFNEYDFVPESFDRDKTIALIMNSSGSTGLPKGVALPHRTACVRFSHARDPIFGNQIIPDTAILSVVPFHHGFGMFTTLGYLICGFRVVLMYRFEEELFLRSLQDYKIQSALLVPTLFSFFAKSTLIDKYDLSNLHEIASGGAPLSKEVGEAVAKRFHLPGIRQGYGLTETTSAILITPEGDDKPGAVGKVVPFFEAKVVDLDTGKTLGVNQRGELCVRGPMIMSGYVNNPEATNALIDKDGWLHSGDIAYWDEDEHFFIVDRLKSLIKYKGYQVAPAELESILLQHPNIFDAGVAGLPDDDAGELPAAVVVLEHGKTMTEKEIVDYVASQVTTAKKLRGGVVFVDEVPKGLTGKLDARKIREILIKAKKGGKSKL
# Ubiquitin carboxyl-terminal hydrolase 1 (Homo sapiens), sequence (O94782 whole entry, looked up): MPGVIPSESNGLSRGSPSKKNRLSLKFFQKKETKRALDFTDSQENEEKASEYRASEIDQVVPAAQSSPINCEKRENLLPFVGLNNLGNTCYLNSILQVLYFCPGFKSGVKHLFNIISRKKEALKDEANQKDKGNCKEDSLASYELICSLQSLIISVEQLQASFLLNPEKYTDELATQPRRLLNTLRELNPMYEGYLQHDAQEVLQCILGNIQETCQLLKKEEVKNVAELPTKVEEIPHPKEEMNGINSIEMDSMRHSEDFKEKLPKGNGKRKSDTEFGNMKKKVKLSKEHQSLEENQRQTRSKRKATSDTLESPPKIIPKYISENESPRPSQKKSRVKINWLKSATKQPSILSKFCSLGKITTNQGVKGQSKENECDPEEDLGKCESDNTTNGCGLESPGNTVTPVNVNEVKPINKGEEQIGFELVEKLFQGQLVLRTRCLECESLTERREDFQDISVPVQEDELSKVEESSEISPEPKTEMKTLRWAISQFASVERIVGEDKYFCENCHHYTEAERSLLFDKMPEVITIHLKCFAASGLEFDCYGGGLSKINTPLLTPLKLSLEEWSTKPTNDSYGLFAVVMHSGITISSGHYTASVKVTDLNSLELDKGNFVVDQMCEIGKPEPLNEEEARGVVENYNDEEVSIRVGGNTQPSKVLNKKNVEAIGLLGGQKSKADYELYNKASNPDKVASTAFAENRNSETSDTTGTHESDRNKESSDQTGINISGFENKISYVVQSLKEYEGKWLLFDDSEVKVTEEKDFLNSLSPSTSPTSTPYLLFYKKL
# Cytochrome P450 3A4 (Homo sapiens), sequence (P08684 whole entry, looked up): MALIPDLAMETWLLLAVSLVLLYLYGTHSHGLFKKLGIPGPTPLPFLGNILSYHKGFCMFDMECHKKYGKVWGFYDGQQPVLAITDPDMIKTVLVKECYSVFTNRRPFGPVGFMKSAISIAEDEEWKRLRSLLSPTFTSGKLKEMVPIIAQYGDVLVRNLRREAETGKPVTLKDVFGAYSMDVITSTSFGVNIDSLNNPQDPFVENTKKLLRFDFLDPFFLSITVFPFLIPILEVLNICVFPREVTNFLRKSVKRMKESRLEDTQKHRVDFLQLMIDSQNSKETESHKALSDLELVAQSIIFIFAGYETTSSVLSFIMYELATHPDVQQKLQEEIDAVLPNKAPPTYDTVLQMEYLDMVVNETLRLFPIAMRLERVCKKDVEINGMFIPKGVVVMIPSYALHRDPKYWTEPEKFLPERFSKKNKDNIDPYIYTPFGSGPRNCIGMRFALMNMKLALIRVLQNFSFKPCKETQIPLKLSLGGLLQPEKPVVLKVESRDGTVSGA
smiles,measurement,setting,value
NC[C@@H]1O[C@H](O[C@H]2[C@H](O)[C@@H](O[C@H]3[C@H](O)[C@H](N)C[C@H](N)[C@H]3O[C@@H]3O[C@H](CO)[C@@H](O)[C@H](O)[C@@H]3N)O[C@H]2CO)[C@@H](N)[C@H](O)[C@@H]1O,"activity change, negative = inhibition",[1]; at 25.7 µM (top of the series),-3.71% (inactive)
same,max response,[1]; [8],-10.9%
same,max response,[1]; [9],-14.4%
CN1[C@H](CC(=O)c2ccccc2)CCC[C@H]1C[C@@H](O)c1ccccc1,Potency,[2],inactive
same,"activity change, negative = inhibition",[1]; at 57.5 µM (top of the series),-2.41% (inactive)
same,max response,[1]; [8],-11.7%
same,max response,[1]; [9],-13.6%
CCN(CC)CCOC(=O)[C@@H](Cc1cccc2ccccc12)C[C@@H]1CCCO1,"activity change, negative = inhibition",[1]; at 25.7 µM (top of the series),-5.4% (inactive)
same,max response,[1]; [8],-1.15%
same,max response,[1]; [9],-7.84%
same,Potency,[3],inactive
same,Potency,[4],inactive
same,Potency,[5],inactive
same,"activity, negative = inhibition",[6]; parasite line A,5.1% (inactive)
same,"activity, negative = inhibition",[6]; parasite line B,10% (inactive)
same,Potency,C2A,inactive
same,Potency,CP191,inactive
same,Potency,CP201,inactive
same,Potency,CP238,inactive
same,Potency,CP262,inactive
same,Potency,CP268,inactive
same,Potency,CP315,inactive
same,Potency,DFO2036,inactive
same,Potency,ECU,inactive
same,Potency,FAB9,inactive
same,Potency,PC15,inactive
same,Potency,PC49,inactive
COC(=O)[C@@H]1[C@@H]2C[C@H]3c4[nH]c5cc(OC)ccc5c4CCN3C[C@@H]2C[C@H](OC(=O)/C=C\c2cc(OC)c(OC)c(OC)c2)[C@H]1OC,"activity change, negative = inhibition",[1]; at 25.7 µM (top of the series),-1.81% (inactive)
same,max response,[1]; [8],-4.11%
same,max response,[1]; [9],-3.85%
same,Potency,[3],inactive
same,Potency,[4],inactive
same,Potency,[5],inactive
same,Potency,CP201,inactive
same,Potency,CP262,inactive
same,Potency,FAB9,inactive
C[C@@H]1C[C@H](OC(=O)c2ccccc2O)CC(C)(C)C1,"activity change, negative = inhibition",[1]; at 25.7 µM (top of the series),-2.75% (inactive)
same,max response,[1]; [8],-8.27%
same,max response,[1]; [9],-10.7%
same,Potency,[3],inactive
CC1(C)S[C@@H]2[C@H](NC(=O)COc3ccccc3)C(=O)N2[C@H]1C(=O)O (tested in a mixture with another compound),"activity change, negative = inhibition",[1]; at 25.7 µM (top of the series),1.44% (inactive)
same,max response,[1]; [8],-7.85%
same,max response,[1]; [9],-7.74%
same,Potency,[3],inactive
Cc1ccnc(N)c1,"activity change, negative = inhibition",[1]; at 57.5 µM (top of the series),-1.11% (inactive)
same,max response,[1]; [8],-7.5%
same,max response,[1]; [9],-8.73%
same,Potency,[3],inactive
CC[C@H](C(=O)[C@H](C)[C@H](O)[C@H](C)CCc1ccc(C)c(O)c1C(=O)O)[C@H]1O[C@](CC)([C@@H]2CC[C@@](O)(CC)[C@H](C)O2)C[C@H]1C,Potency,[1],14.1 µM (active)
same,max response,[1]; [8],-26.4%
same,max response,[1]; [9],-85.1%
CO[C@@H]1C[C@H](O[C@H]2[C@@H](C)[C@H](O[C@@H]3O[C@@H](C)C[C@@H](N(C)C)[C@@H]3OC(C)=O)[C@H](C)C[C@]3(CO3)C(=O)[C@H](C)[C@H](OC(C)=O)[C@H](C)[C@H](C)OC(=O)[C@@H]2C)O[C@H](C)[C@@H]1OC(C)=O,"activity change, negative = inhibition",[1]; at 25.7 µM (top of the series),-1.3% (inactive)
same,max response,[1]; [8],-6.43%
same,max response,[1]; [9],-9.02%
same,Potency,[3],inactive
same,Potency,[4],inactive
same,Potency,[5],inactive
same,"activity, negative = inhibition",[6]; parasite line A,-21.7% (inactive)
same,"activity, negative = inhibition",[6]; parasite line B,-14.9% (inactive)
same,Potency,C2A,inactive
same,Potency,CP191,inactive
same,Potency,CP201,inactive
same,Potency,CP238,inactive
same,Potency,CP268,inactive
same,Potency,CP315,inactive
same,Potency,DFO2036,inactive
same,Potency,ECU,inactive
same,Potency,FAB9,inactive
same,Potency,PC15,inactive
same,Potency,PC49,inactive
C[C@@]12C=CC(=O)C=C1CC[C@H]1[C@H]3CC[C@](O)(C(=O)CO)[C@]3(C)CC(=O)[C@@H]12,"activity change, negative = inhibition",[1]; at 25.7 µM (top of the series),-0.593% (inactive)
same,max response,[1]; [8],0.532%
same,max response,[1]; [9],0.96%
COc1cccc(-c2nc(NCCc3c[nH]c4ccc(OC)cc34)c3ccccc3n2)c1,Potency,[2],2 µM (active)
same,Potency,[7],inactive
same,"activity change, negative = inhibition",[1]; at 57.5 µM (top of the series),5.14% (inactive)
same,max response,[1]; [8],-17.7%
same,max response,[1]; [9],-5.2%
CC[N+]1(C)[C@@H]2CC[C@H]1CC(OC(=O)[C@H]1CC[C@@](C(=O)OC3C[C@H]4CC[C@@H](C3)[N+]4(C)CC)(c3ccccc3)c3ccccc31)C2 (some centres not stated),"activity change, negative = inhibition",[1]; at 25.7 µM (top of the series),-4.59% (inactive)
same,max response,[1]; [8],-11.7%
same,max response,[1]; [9],-14.8%
same,Potency,[3],inactive
